According to PubChem BioAssay (Tox21):
“And” between values parts separate entries of the source, which are not always exact repeats. Equal values may be shown once. Some structures have more than one record in an assay (separate samples or runs), and their calls can disagree. The source made the active and inactive calls. A call without a number means that no potency is given here. Unless noted, calls come from the whole dose curve; as a rule, active = well fitted curve in the direction sought with a large enough effect in the repeat runs; inconclusive = weak or mixed curves; inactive = no such curve, though single readings can be large; an effect the other way counts as inactive or inconclusive.

Columns and labels:
[1] = qHTS assay to identify small molecule antagonists of the thyroid receptor (TR) signaling pathway - cell viability counter screen (AID 743064); note: nearly all actives have a fitted effect of over 50% in size; note: potency is the fitted concentration of half-maximal effect
Summary of the method: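 Counter screen for cytotoxicity: compound plus T3 (1 nM final) on GH3.TRE-Luc cells, 23.5 h at 37 °C, then fluorescence viability readout with CellTiter-Fluor.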

[2] = qHTS assay to identify small molecule antagonists of the thyroid receptor (TR) signaling pathway (AID 743065); note: nearly all actives have a fitted effect of over 55% in size; note: potency is the fitted concentration of half-maximal effect
Summary of the method: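 Antagonism measured as loss of luciferase signal in GH3 cells stably carrying a TRE-luciferase reporter, co-treated with compound and T3 (1 nM final) for 23.5 h at 37 C. Viability was read in the same well by CellTiter-Fluor.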

[3] = tested on: thyroid hormone receptor (rat, GH3 cells); assay: qHTS assay to identify small molecule agonists of the thyroid receptor (TR) signaling pathway (AID 743066; calls by dose curve; note: potency is the fitted concentration of half-maximal effect)
[4] = biological target: Estrogen receptor (Homo sapiens) (UniProt P03372); assay: qHTS assay to identify small molecule antagonists of the estrogen receptor alpha (ER-alpha) signaling pathway (AID 743069; active = well fitted curve in the direction sought with a large enough effect in the signal ratio in the repeat runs, not every such curve was filed as active; inconclusive = weak or mixed curves, or effect the other way; inactive = no such curve, though single readings can be large or run the other way; the % refers to the signal ratio)
Summary of the method: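 Antagonist mode: compounds in DMSO were co-added with 17beta-estradiol to ER-alpha-bla HEK293 cells (2% charcoal-stripped serum) and left 18 h at 37C. Reporter inhibition was measured as FRET fluorescence after 2 h LiveBLAzer substrate at room temperature.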

[5] = qHTS assay to identify small molecule antagonists of the estrogen receptor alpha (ER-alpha) signaling pathway - cell viability counter screen (AID 743074; calls by dose curve;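 note: HEK293 cells carrying ER-alpha-UAS-bla reporter stimulated with 17beta-estradiol; nearly all actives have a fitted effect of over 45% in size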; note: potency is the fitted concentration of half-maximal effect)
[6] = biological target: Estrogen receptor (Homo sapiens) (UniProt P03372); assay: qHTS assay to identify small molecule agonists of the estrogen receptor alpha (ER-alpha) signaling pathway (AID 743075; calls by dose curve;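 note: HEK293 GripTite cells with ER-alpha and UAS-driven beta-lactamase reporter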; note: potency is the fitted concentration of half-maximal effect)
[7] = biological target: Estrogen receptor (Homo sapiens) (UniProt P03372); assay: qHTS assay to identify small molecule agonists of the estrogen receptor alpha (ER-alpha) signaling pathway using the BG1 cell line (AID 743079); note: nearly all actives have a fitted effect of over 20% in size; note: potency is the fitted concentration of half-maximal effect
[8] = qHTS assay to identify small molecule antagonists of the estrogen receptor alpha (ER-alpha) signaling pathway using the BG1 cell line (AID 743080; calls by dose curve;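 note: BG1 cells stimulated with 17beta-estradiol alongside compound; nearly all actives have a fitted effect of over 25% in size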; note: potency is the fitted concentration of half-maximal effect); settings: BG1Luc4E2 ERE-luciferase antagonist mode, luminescence; activity change, negative = inhibition: at 70.3 µM (top of the series)
Summary of the method: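 Endogenous full-length ER-alpha in BG1-Luc-4E2 cells drives a stably integrated 4×ERE luciferase gene; compounds were tested against 17beta-estradiol over 21.5 h, with luminescence and multiplexed viability fluorescence recorded.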

[9] = qHTS assay to identify small molecule antagonists of the estrogen receptor alpha (ER-alpha) signaling pathway using the BG1 cell line - cell viability counter screen (AID 743081);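 note: compound given together with 17beta-estradiol as the ER stimulus; nearly all actives have a fitted effect of over 45% in size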; note: potency is the fitted concentration of half-maximal effect
Aromatase (Homo sapiens) = Aromatase (Homo sapiens) (UniProt P11511); assay: qHTS assay to identify aromatase inhibitors (AID 743083); note: nearly all actives have a fitted effect of over 55% in size; note: potency is the fitted concentration of half-maximal effect
Chain of Aromatase (Homo sapiens) (P11511 whole entry, looked up): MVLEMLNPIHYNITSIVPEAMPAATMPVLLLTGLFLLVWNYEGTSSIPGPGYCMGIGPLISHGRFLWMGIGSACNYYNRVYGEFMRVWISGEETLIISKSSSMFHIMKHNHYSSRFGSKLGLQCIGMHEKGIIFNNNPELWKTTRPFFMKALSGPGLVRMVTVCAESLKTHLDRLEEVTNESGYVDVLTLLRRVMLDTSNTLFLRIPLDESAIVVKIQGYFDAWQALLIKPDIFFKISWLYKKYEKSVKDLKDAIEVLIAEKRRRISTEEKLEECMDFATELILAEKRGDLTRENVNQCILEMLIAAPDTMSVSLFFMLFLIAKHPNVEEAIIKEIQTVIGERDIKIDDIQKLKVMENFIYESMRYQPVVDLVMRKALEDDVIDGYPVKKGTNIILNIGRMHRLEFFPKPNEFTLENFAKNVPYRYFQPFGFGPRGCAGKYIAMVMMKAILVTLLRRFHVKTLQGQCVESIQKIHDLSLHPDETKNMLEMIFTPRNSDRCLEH

Chain of Estrogen receptor (Homo sapiens) (P03372 whole entry, looked up): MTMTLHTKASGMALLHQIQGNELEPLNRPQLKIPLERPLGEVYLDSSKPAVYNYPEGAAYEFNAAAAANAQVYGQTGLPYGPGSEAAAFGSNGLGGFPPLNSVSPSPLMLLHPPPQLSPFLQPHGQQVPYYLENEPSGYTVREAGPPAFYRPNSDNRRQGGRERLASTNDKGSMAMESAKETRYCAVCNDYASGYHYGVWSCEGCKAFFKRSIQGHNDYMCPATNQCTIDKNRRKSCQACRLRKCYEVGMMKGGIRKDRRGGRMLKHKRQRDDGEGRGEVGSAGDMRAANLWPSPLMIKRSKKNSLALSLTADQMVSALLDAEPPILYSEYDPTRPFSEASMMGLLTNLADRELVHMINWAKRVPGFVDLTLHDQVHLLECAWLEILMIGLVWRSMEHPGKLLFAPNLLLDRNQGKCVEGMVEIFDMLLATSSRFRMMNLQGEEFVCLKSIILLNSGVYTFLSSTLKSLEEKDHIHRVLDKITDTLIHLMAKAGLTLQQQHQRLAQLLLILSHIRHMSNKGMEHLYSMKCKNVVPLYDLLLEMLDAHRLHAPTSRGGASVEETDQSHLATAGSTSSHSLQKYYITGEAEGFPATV

SMILES	Potency [1]	Potency [2]	Potency [3]	Potency [4]	Potency [5]	Potency [6]	Potency [7]	Potency [8]	Potency [9]	Potency (Aromatase (Homo sapiens))	activity change, negative = inhibition [8]
O=c1[nH]cnc2c1ncn2[C@H]1CC[C@@H](CO)O1	inactive	inactive	inactive and 1.31 µM (active)	inactive	inactive	inactive	inactive	inactive	inactive	inactive	
NS(=O)(=O)c1cc2c(cc1Cl)NCNS2(=O)=O	inactive	inactive	inactive	inactive	inactive	inactive	inactive	inactive	inactive	inactive	
NC(CO)(CO)CO	inactive	inactive	inactive and 9.69 µM (active)	inactive	inactive	inactive	inactive	inactive	inactive	inactive	
COc1ccc2c(c1)c(CC(=O)O)c(C)n2C(=O)c1ccc(Cl)cc1	inactive	inactive	inactive	inactive	inactive	inactive	inactive	inactive	inactive	inactive	
CN1CCC[C@H]1c1cccnc1	inactive	inactive	inactive		inactive			inactive	inactive	inactive	
CN(C)C(=O)Nc1ccc(Cl)c(Cl)c1	inactive	inactive	inactive	inactive	inactive	inactive	inactive	inactive	inactive	inactive	
O=S1(=O)OC(c2ccc(O)cc2)(c2ccc(O)cc2)c2ccccc21	27.3 µM (active)	inactive	inactive	inactive	inactive	inactive	15 µM (active) and inactive	inactive	13.3 µM (active) and 27.3 µM (active) and 17.2 µM (active)	inactive	
CCCCC1(COC(=O)CCC(=O)O)C(=O)N(c2ccccc2)N(c2ccccc2)C1=O	inactive	inactive	inactive	inactive	inactive	inactive	inactive	inactive	inactive	inactive	
CCCCCCCCCCCCCCCC[N+](C)(C)Cc1ccccc1	18.8 µM (active) and 14.1 µM (active) and 24.8 µM (active)	11.9 µM (active) and 8.91 µM (active) and 22.1 µM (active)	inactive		19 µM (active) and 25.3 µM (active) and 31.4 µM (active)	inactive			inactive	26.6 µM (active) and 50.1 µM (active) and 27.8 µM (active)	-23.2% (active)
Cc1cccc(C)c1	inactive	inactive	inactive	inactive	inactive	inactive and 1.34 µM [inconclusive] (active)	inactive and 26.5 µM (active)	inactive	inactive	inactive	
C=C(C)C(=O)OCC(C)O (stereo not drawn)	inactive	inactive	inactive	inactive	inactive	inactive	inactive	inactive	inactive	inactive	
CCOc1ccc(NC(C)=O)cc1	inactive	inactive	inactive	inactive	inactive	inactive	inactive	inactive	inactive	inactive	
Cc1ncc([N+](=O)[O-])n1C	inactive	inactive	inactive	inactive	inactive	inactive	inactive	inactive	inactive	inactive	
CN(C)CCOC(c1ccccc1)c1ccccc1	26.6 µM (active) and 19.4 µM (active)	26.6 µM (active) and 48.6 µM (active)	inactive	inactive	inactive and 9.52 µM (active)	inactive	inactive	inactive	inactive		
CC12CCC(CC1)C(C)(C)O2	inactive	inactive	inactive	inactive	inactive	inactive	inactive	inactive	inactive	inactive	
CCc1nc(N)nc(N)c1-c1ccc(Cl)cc1	62.1 µM (active)	10.6 µM (active) and 6.21 µM (active) and 9.69 µM (active)	inactive	inactive	7.02 µM (active)	inactive		23.7 µM (active)	inactive	inactive and 55.3 µM (active)	
